# HT1080NT lethal = kills 2HG-producing HT-1080-NT fibrosarcoma cells. HT-1080-NT fibrosarcoma viability, CellTiter-Glo ATP luminescence, 48 h. Potency, µM (doses to about 46.1 µM), inactives show top-dose activity, negative = less viability, usual class: cytotoxic. 360,000 compounds, 1.6% hits. AID 686970;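 also: NT is the 2HG producing partner of a matched IDH1 knockdown line; 0% = DMSO-treated cells and -100% = media-only wells without cells; nearly all actives have a fitted effect of over 55% in size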
#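 Read-out is CellTiter-Glo luminescence after 10 minutes at room temperature, following 48 hours' compound treatment of HT-1080-NT cells (750 cells/well, RPMI, 5% FBS, 37 degrees C).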
# HT1080 IDH1KD tx = kills HT-1080 cells with IDH1 knockdown | HT-1080 IDH1 knockdown viability, ATP luminescence, 48 h | AID 686971 | Potency, µM (highest dose often 46.1 µM), for the others: at the top dose activity, negative = toxicity, hits mostly cytotoxic | 360,000 compounds, 2% hits;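 also: 0% = DMSO wells and -100% = cell-free medium wells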
#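 After a 2 h attachment period, IDH1KD HT-1080 cells took pin-transferred compound for 48 h at 37 °C; ATP-based luminescence after 10 min room-temperature reagent incubation reported viability.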
# KB-3-1 cytotox = kills parental KB-3-1 adenocarcinoma cells; Potency, µM (titrated, usually from 46.1 µM), hits mostly cytotoxic; 400,000 compounds, 1.4% hits; KB-3-1 viability, CellTiter-Glo ATP luminescence, 72 h; also: % is scaled to controls: 0 for no effect and ±100 for the full control effect; nearly all actives have a fitted effect of over 60% in size
#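 Cytotoxicity in the drug-sensitive parental line KB-3-1 was scored as loss of CellTiter-Glo luminescence following 72 h incubation with compound. Values come from curve fitting of normalized concentration-response data.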
# S2 tox = cell viability loss in ATXN counter-screen; 400,000 compounds, 0.49% hits; AID 651635; Potency, µM (series often up to 56.7 µM), actives largely listed as cytotoxic; S2 cells (HEK-293 line with an ATXN2-luciferase reporter) viability, CellTiter-Fluor protease fluorescence, 24 h; also: nearly all actives have a fitted effect of over 40% in size
# ATXN2 expr inh = ATXN2 expression inhibition; Potency, µM (highest dose often 57 µM), for the others: at the top dose activity change, negative = inhibition, usual class: inhibitors; AID 1745845; 360,000 compounds, 0.72% hits; HEK-293 ATXN2-luciferase reporter, luminescence, 24 h; also: % is scaled to controls: 0 for no effect and ±100 for the full control effect; nearly all actives have a fitted effect of over 55% in size
#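 ATXN2-luciferase reporter cells (luciferase flanked by upstream and downstream ATXN2 gene portions) were treated 24 h at 37 °C with compounds at up to 57 uM. SteadyGlo luminescence gave expression; GF-AFC fluorescence gave viability.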
# KB-V1 cytotox = KB-V1 MDR subline cytotoxicity | KB-V1 MDR cells viability, CellTiter-Glo, 72 h | Potency, µM (doses to about 46.1 µM), most hits filed as cytotoxic | 400,000 compounds, 3.4% hits; also: % is scaled to controls: 0 for no effect and ±100 for the full control effect; nearly all actives have a fitted effect of over 60% in size
#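 Cytotoxicity toward P-gp-expressing KB-V1 cells was determined as loss of CellTiter-Glo luminescence after 72 h at 37 degrees C. Compounds were tested in quantitative HTS format across a concentration range, with curves fitted to normalized data.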
# * hit, by the source's call; i = inactive; ? = inconclusive; . = no result given; [ ] = dose if it differs, or a comment. Most compounds without a hit are left out; they make up all but 6.2% or so of the library. Calls follow the shape of the dose curve; as a rule, active = well fitted curve in the direction sought with a large enough effect; inconclusive = small, poorly fitted or top-dose-only effect, or another doubt; inactive = no such curve, though single readings can be large; an effect the other way counts as inactive or inconclusive. Potency is read from the fitted curve at half-maximal effect.
SMILES,HT1080NT lethal,HT1080 IDH1KD tx,KB-3-1 cytotox,S2 tox,ATXN2 expr inh,KB-V1 cytotox
CN(C)C(=O)c1cccc(-c2cnc3c(NC=O)cc(-c4cccc(C(F)(F)F)c4)cn23)c1,23µM*,18µM*,i,.,?,?
CCCCNC(=S)N(C)/N=C/c1c(C)[nH]c2ccccc12,-27%,-25%,i,i,-7%,?
Cc1ncc(S(=O)(=O)c2ccccc2)c(-c2ccccc2)n1,11%,12%,i,i,9%,i
CC(=O)Nc1cc(C(=O)N2CCSCC2)cc2ncn(CCc3ccccn3)c12,.,.,.,i,.,.
Cc1cc(C)nc(N/N=C/c2cccc3ccccc23)n1,14%,4%,i,i,25%,18µM*
Cc1ccccc1C(=O)Nc1ccc2nc(Nc3cccc(C(F)(F)F)c3)cc(C)c2c1,.,.,?,i,?,i
C/C(=N\NC(=O)c1ccc(CN2CCc3ccccc3C2)cc1)c1ccccc1O,?,21µM*,15µM*,i,16µM*,?
COc1ccc(CN(C)C(=O)c2cccc(S(=O)(=O)N3CCc4ccccc43)c2)c(OC)c1,-9%[9.24 µM],-12%,18µM*,i,-13%,?
CCOc1ccccc1CNC(=O)C1CCN(c2nc3ccccc3nc2C(F)(F)F)CC1,.,.,i,i,16%,i
COc1ccc2oc(=O)c(-c3nc(C)cs3)cc2c1,-3%[9.24 µM],-3%,?,i,24%,i
Cc1c(Cl)cccc1-n1nc(C)c2c(C(=O)NCc3ccccc3)cc(C3CC3)nc21,.,.,i,i,4%,i
O=C(CSc1nc2ccccc2c(=O)n1-c1ccccc1)NCc1ccco1,-3%,1%[9.24 µM],?,?,4%,13µM*
Cc1c(Cl)cccc1Nc1nn2c(=O)c3ccc(C(=O)NCCC4=CCCCC4)cc3nc2s1,.,.,?,.,.,i
O=c1c2cnn(-c3ccc(F)cc3)c2ncn1Cc1ccc(F)cc1,1%,-4%,i,i,-7%,i
Cc1ccc(S(=O)(=O)c2nc(-c3cccs3)oc2SC(C)c2ccccc2)cc1 (centres undefined),.,.,i,i,6%,i
Cc1nc([N+](=O)[O-])c(Br)n1CC(=O)c1ccc2ccccc2c1,16µM*,?,i,32µM*,?,i
O=C(/C=C\c1cn(-c2ccccc2)nc1-c1ccc2c(c1)OCCO2)N1CCOCC1,-13%,-14%,i,?,.,?
CC1=CC(C)(C)N2C(=O)C3(C(C#N)=C(N)OC4=C3C(=O)CCC4)c3c(C)c(C)cc1c32 (centres undefined),-9%,-13%,i,i,-12%,i
Cc1c(CCC(=O)NCCCn2ccnc2)c(=O)oc2c(C)c3oc4c(c3cc12)CCCC4,-21%,-17%,23µM*,i,?,i
COc1ccc2sc(-c3ccccc3OC)c(-c3ccc(OCCN(C)C)cc3)c2c1,?,?,i,.,?,i
Cc1ccc(NC(=O)COC(=O)c2oc3ccccc3c2C)cc1S(=O)(=O)N1CCOCC1,-18%,0%,i,i,1%,i
O=C(Nc1cccc(NC(=O)c2cc([N+](=O)[O-])ccc2Cl)n1)c1cc([N+](=O)[O-])ccc1Cl,?,12µM*,18µM*,.,.,15µM*
CCN(CC)CCNc1ccc(CO)c2sc3ccccc3c(=O)c12,12µM*,21µM*,16µM*,32µM*,28µM*,?
Cc1ccc(/C=N/NC(=O)c2csc3c2CCCC3)cc1,?,?,2.1µM*,i,51%,?
CC(C)N(C(=O)CSc1nnnn1C1CCCC1)C(C)C,5%,3%,i,i,8%,13µM*
SMILES,HT1080NT lethal,HT1080 IDH1KD tx,KB-3-1 cytotox,S2 tox,ATXN2 expr inh,KB-V1 cytotox
Cn1c(N2CCCCS2(=O)=O)nc(C(=O)NCc2ccc(F)cc2)c(O)c1=O,.,.,.,.,-3%,.
COc1ccccc1Nc1cc2cc(Br)ccc2c(=O)[nH]1,-27%,?,7.3µM*,i,-17%,?
CC(Sc1nnnn1-c1ccccc1)C(=O)NC1CCCC1 (centres undefined),7%,7%,i,i,3%,13µM*
O[C@@H]1[C@@H](O)C=C2CCN3Cc4cc5c(cc4[C@H]1C23)OCO5 (some centres undefined),1.8µM*,5.8µM*,8.2µM*,?,3.5µM*,5.2µM*
O=C(NCCS(=O)(=O)NCCc1ccccc1)c1ccccc1,-1%,-4%,i,i,6%,16µM*
COC(=O)c1ccc(CN2CCC3(CCC(CNC(=O)c4ccco4)O3)CC2)cc1 (centres undefined),.,.,.,i,.,.
O=C(O)c1cc([N+](=O)[O-])c(Sc2nc3ccccc3[nH]2)c([N+](=O)[O-])c1,-13%,3%,i,?,.,?
CCOc1ccc2nc(NC(=O)c3nc(SCc4ccccc4C)ncc3Cl)sc2c1,.,.,i,i,23%,i
O=C(C1CC(c2ccc(F)cc2)=NO1)N1CCN(Cc2ccccc2)CC1 (centres undefined),-1%,-7%,i,i,-13%,i
COc1ccc(CCNC(=O)C(C)n2nc(C)c3sc4ccccc4c3c2=O)cc1OC (centres undefined),.,.,i,.,.,i
O=C1C(Cc2ccccc2)Nc2ncnc(N3CCc4ccccc4C3)c2N1Cc1ccc(Cl)cc1 (centres undefined),?,?,i,?,?,26µM*
Cc1ccccc1CN1C(=O)c2ccccc2C1c1nnnn1-c1ccc2c(c1)OCCO2 (centres undefined),3.7µM*,3.3µM*,2.9µM*,?,7%,5.8µM*
Cc1nnc(OCc2nc3ccccc3n2C)c2ccccc12,-2%,1%,?,i,22%,9.2µM*
CC(Sc1nnc(-c2ccco2)n1-c1ccccc1)C(=O)NCC1CCCO1 (centres undefined),6%,10%,i,i,0%,21µM*
CC(C)c1ccc(NC(=O)CN2C(=O)C3(SCC(=O)N3c3ccc(F)cc3)c3ccccc32)cc1 (centres undefined),.,.,?,i,-25%,i
Cc1ccc([C@H]2C[C@@H](O)[C@H](n3cc(C4CC4)nn3)CN2CC2CCCCC2)cc1,0%,5%,i,i,-10%,i
O=C1CCCc2nc(N3CCN(Cc4ccccc4)CC3)ncc21,-17%,0%,i,i,-6%,21µM*
Cc1ccc(-c2nnc(Nc3ccc(OCC(N)=O)cc3)c3ccccc23)cc1S(=O)(=O)N(C)C,.,.,?,i,-24%,i
Cc1ccc(C(=O)Nc2ccc3c(c2)OCCO3)cc1,-4%,-19%,i,i,13µM*,?

# Screening data from PubChem BioAssay.
